The record followed here is PubChem BioAssay (NCI).

Compounds without any hit were thinned out: in the full panel of roughly 83,000, 20% have a hit.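 Each cell line was grown in a 96-well plate and treated with one concentration of compound for 48 hours. Values below 10 were considered active.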 Values without a mark were called inactive. Active and inactive are the calls of the source.

Among the test systems are EKVX NSCLC; SN12C renal; UO-31 renal; TK-10 renal; ACHN renal; CAKI-1 renal; A498 renal; CCRF-CEM leukemia; MOLT-4 leukemia; SR leukemia; RPMI-8226 leukemia; OVCAR-5 ovarian; OVCAR-4 ovarian; SK-OV-3 ovarian; IGROV1 ovarian; OVCAR-3 ovarian; HS 578T breast; NCI/ADR-RES ovarian; OVCAR-8 ovarian.
Experiment in all cases: NCI-60 one-dose screen, 48 h (100 = growth as untreated, 0 = no growth, -100 = all killed)
Settings in all cases: 10 µM unless noted

On to `O=C1Nc2ccccc2SC1C1SC(=S)N(Cc2ccccc2)C1=O` (configuration not stated), for which the growth is 105% in the assay with EKVX NSCLC; 99.5% in the assay on SN12C renal; 73.1% with UO-31 renal; 21.8% in the assay on TK-10 renal; 108% with ACHN renal; 78.2% in the assay with CAKI-1 renal. In addition, the growth is 109% with A498 renal; 51.1% with CCRF-CEM leukemia; 67.3% in the assay on MOLT-4 leukemia; -12.1% (active) in the assay with SR leukemia; -21.7% (active) in the assay on RPMI-8226 leukemia; 104% in the assay with OVCAR-5 ovarian. Moreover, the growth with OVCAR-4 ovarian was 59.8%; with SK-OV-3 ovarian, 118%; in the assay with IGROV1 ovarian, 96.5%; with OVCAR-3 ovarian, -5.62% (active); in the assay on HS 578T breast, 27%; with NCI/ADR-RES ovarian it was 104%.

Take `Cc1cnc(Nc2ccc(N3CCN(C)CC3)cc2)nc1Nc1ccc(Cl)c(NS(=O)(=O)C(C)(C)C)c1`: the growth is 32.5% in the assay with EKVX NSCLC; -20.7% (active) with UO-31 renal; 0.435% (active) in the assay on TK-10 renal; -4.72% (active) with ACHN renal; 25% with CAKI-1 renal; -85.4% (active) in the assay with A498 renal. Further, the growth was 34.2% in the assay with CCRF-CEM leukemia; 10% (active) in the assay on MOLT-4 leukemia; -3.93% (active) in the assay on SR leukemia; 5.58% (active) in the assay on RPMI-8226 leukemia; 21.7% in the assay on OVCAR-8 ovarian; 19.9% in the assay with OVCAR-5 ovarian. In addition, the growth in the assay on OVCAR-4 ovarian was 27.9%; in the assay on SK-OV-3 ovarian it was -6.97% (active); in the assay on IGROV1 ovarian it was 6.84% (active); in the assay with HS 578T breast, -6.51% (active); with NCI/ADR-RES ovarian, 21%.

On to `CC(C)(C)OC(=O)N1Cc2cc3ccccc3nc2C1CO` (configuration not stated), for which the growth in the assay on EKVX NSCLC was 92.9%; in the assay on SN12C renal, 98.9%; with UO-31 renal, 87%; in the assay on TK-10 renal it was 106%; in the assay with ACHN renal, 111%; in the assay with CAKI-1 renal, 53.2%. Besides, the growth was 97.1% with A498 renal; 128% in the assay on MOLT-4 leukemia; 137% with SR leukemia; 92.2% with OVCAR-8 ovarian; 110% in the assay with OVCAR-5 ovarian; 96% in the assay on OVCAR-4 ovarian. Moreover, the growth with SK-OV-3 ovarian was 119%; in the assay with IGROV1 ovarian, 92.7%; in the assay on OVCAR-3 ovarian, 101%; with HS 578T breast, 102%; with NCI/ADR-RES ovarian, 106%.

On to `CCNCCNc1cc(-c2ccc(F)cc2)c(C#N)c2nc3ccccc3n12`, for which the growth in the assay with SN12C renal is 70.9%; in the assay with UO-31 renal, 39.9%; in the assay on TK-10 renal, 87.5%; in the assay with ACHN renal, 9.08% (active); in the assay on CAKI-1 renal it was 71.2%; in the assay on A498 renal, -9.7% (active). In addition, the growth in the assay on CCRF-CEM leukemia was 27.1%; with MOLT-4 leukemia, 61.4%; in the assay with SR leukemia it was -23% (active); in the assay on RPMI-8226 leukemia, 36.4%; with OVCAR-8 ovarian it was 42.2%; in the assay with OVCAR-5 ovarian, 89.9%. The growth is 31% in the assay on OVCAR-4 ovarian; 94.5% with SK-OV-3 ovarian; 60.4% in the assay with IGROV1 ovarian; 0.676% (active) with OVCAR-3 ovarian; 64.2% with HS 578T breast; 55.4% in the assay with NCI/ADR-RES ovarian.

For the compound `O=c1ccn(C2OC(F)(CO)C(O)C2F)c(=O)[nH]1` (configuration not stated), the growth is 91.2% in the assay with EKVX NSCLC; 97.1% with UO-31 renal; 90.3% in the assay with TK-10 renal; 98.9% with ACHN renal; 94.3% with CAKI-1 renal; 68.5% with A498 renal. For the same compound, the growth in the assay on CCRF-CEM leukemia was 103%; with MOLT-4 leukemia, 99.8%; in the assay with SR leukemia it was 101%; with RPMI-8226 leukemia, 106%; in the assay on OVCAR-8 ovarian it was 98.3%; in the assay on OVCAR-5 ovarian, 103%. Moreover, the growth is 105% in the assay with OVCAR-4 ovarian; 93.4% in the assay on SK-OV-3 ovarian; 112% in the assay with IGROV1 ovarian; 107% in the assay on OVCAR-3 ovarian; 94.1% in the assay with HS 578T breast; 101% with NCI/ADR-RES ovarian.

As for `CCNCCNc1cc(C2CCCC2)c(C#N)c2nc3ccccc3n12`, the growth in the assay with EKVX NSCLC was 38%; with SN12C renal, 46.3%; in the assay on UO-31 renal, -74.9% (active); in the assay on TK-10 renal, -24.7% (active); in the assay with CAKI-1 renal it was 39.5%; with A498 renal it was 75.4%. Besides, the growth in the assay on CCRF-CEM leukemia was -8.07% (active); in the assay on MOLT-4 leukemia, -17.9% (active); with SR leukemia, -4.31% (active); in the assay with RPMI-8226 leukemia it was 1.72% (active); with OVCAR-8 ovarian, 28.6%; in the assay with OVCAR-5 ovarian, 71.2%. The growth with OVCAR-4 ovarian is -13.5% (active); in the assay on SK-OV-3 ovarian it was 40.5%; with IGROV1 ovarian, 43.7%; in the assay on OVCAR-3 ovarian, -82% (active); in the assay with NCI/ADR-RES ovarian it was 33.1%.

For `C=C(C=O)[C@@H]1CC=C(C=O)CC1`, the growth in the assay on EKVX NSCLC was 2.06% (active); with SN12C renal, -14.1% (active); in the assay with UO-31 renal it was -41.7% (active); with TK-10 renal it was -42.2% (active); with ACHN renal, -54.9% (active); in the assay with CAKI-1 renal it was -31.7% (active). Also, the growth was 81.7% with A498 renal; -52.7% (active) in the assay on CCRF-CEM leukemia; -40.8% (active) in the assay with MOLT-4 leukemia; -6.52% (active) in the assay on SR leukemia; -36.6% (active) in the assay on RPMI-8226 leukemia; -54.5% (active) in the assay with OVCAR-5 ovarian. In addition, the growth in the assay on OVCAR-4 ovarian is 10.5%; in the assay on SK-OV-3 ovarian, 0.713% (active); in the assay with IGROV1 ovarian, -24.5% (active); in the assay on OVCAR-3 ovarian, -19.7% (active); in the assay on HS 578T breast it was 6.33% (active); with NCI/ADR-RES ovarian, 3.97% (active).

In the case of `O=C1CSC(c2ccc(O)cc2)N1c1nnc(Cn2cnnc2)o1` (configuration not stated), the growth in the assay with EKVX NSCLC is 99.1%; with SN12C renal it was 85.9%; with UO-31 renal it was 91.9%; in the assay with TK-10 renal, 131%; in the assay on ACHN renal it was 108%; in the assay on CAKI-1 renal, 79.4%. Further, the growth in the assay with A498 renal is 99.9%; with CCRF-CEM leukemia it was 49.1%; in the assay on MOLT-4 leukemia, 58.7%; in the assay on RPMI-8226 leukemia it was 62%; with OVCAR-5 ovarian, 96.1%; in the assay with OVCAR-4 ovarian it was 88.6%. Moreover, the growth in the assay on SK-OV-3 ovarian was 112%; in the assay with OVCAR-3 ovarian it was 15.2%; in the assay on HS 578T breast, 64.7%; in the assay on NCI/ADR-RES ovarian, 92.2%.

Turning to `N#Cc1c(-c2ccc(C(F)(F)F)cc2)cc(N2CC(O)C2)n2c1nc1ccccc12`, the growth in the assay with EKVX NSCLC was 63.6%; with SN12C renal, 72.3%; in the assay with UO-31 renal, 54.5%; with TK-10 renal it was 64%; in the assay on CAKI-1 renal, 72.1%; with A498 renal, -4.38% (active). In addition, the growth with CCRF-CEM leukemia was 102%; with MOLT-4 leukemia, 103%; in the assay on SR leukemia, 73.5%; in the assay on RPMI-8226 leukemia, 78.8%; with OVCAR-8 ovarian, 19.4%; with OVCAR-5 ovarian it was 77.5%. Further, the growth was -29.8% (active) in the assay on OVCAR-4 ovarian; 18.8% with SK-OV-3 ovarian; 60.9% in the assay on IGROV1 ovarian; 48.4% in the assay on OVCAR-3 ovarian; 17.8% in the assay with HS 578T breast; 38.3% in the assay with NCI/ADR-RES ovarian.
